We go through 40 compounds from PubChem BioAssay.

Activity calls are given as the source filed them.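 How the source made its calls, unless noted: active means visually confirmed hit in the image check and inhibition above 20%; inconclusive means visually confirmed hit but inhibition not above 20%; inactive means no visual hit in the image check.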

One test can be described thus: inhibitors of mutant huntingtin aggregation, primary screen, imaging, exon1htt(103Q)mCFP cells, high-content imaging (AID 483;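 active means visual image review flags a hit and inhibition of aggregation exceeds 20%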;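 further: compound exposure lasted 3 days before fixation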;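 on nuclei count: percent of the per-plate median nuclei count of sample wells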). To be noted: exon1htt(103Q)mCFP cell line, aggregate imaging, at 2 µM; inhibition of aggregation: stronger effect = higher value; nuclei count: measured here: cell count, toxicity.
Take `CCCn1c2c(c(O)c(C(=O)Nc3ccc(C)cn3)c1=O)CCCC2`: the nuclei count is 96.3% and the inhibition of aggregation was -6.3% (inactive).
The corresponding values for `CCCC1(C(=O)OCC)NC(c2ccc(N(C)C)cc2)C2C(=O)N(c3ccccc3)C(=O)C21` (stereo not given) are 92.4% and 4.8% (inactive).
In the case of `COc1cc(C2C(C(=O)c3ccc(C)o3)=C(O)C(=O)N2c2cc(C)on2)cc(Br)c1O` (stereo not given), the nuclei count is 109% and the inhibition of aggregation was -2.8% (inactive).
For `CCCCc1cc(=O)oc2c(CN3CCCC3)c(O)c(Cl)cc12`, the inhibition of aggregation was -16.7% (inactive) and the nuclei count was determined as 46.6%.
The corresponding values for `Cc1ccccc1-c1nc(CN2CCC(C(=O)NCc3cccnc3)CC2)c(C)o1` are -3.7% (inactive) and 103%.
In the case of `O=C(Nc1ccc(Cc2ccncc2)cc1)C1CC1`, the nuclei count came out at 100% and the inhibition of aggregation is -6.1% (inactive).
As for `Nc1cc(C(=O)O)ccc1Nc1ccc(F)c(F)c1`, the inhibition of aggregation is -0.6% (inactive) and the nuclei count amounted to 124%.
With `CSc1nc2c(ccc3ccccc32)o1`, the nuclei count was determined as 104% and the inhibition of aggregation is -4.8% (inactive).
For the compound `CCCCSc1nc2c(cnn2-c2ccc(Cl)cc2)c(=O)[nH]1`, the nuclei count was 103% and the inhibition of aggregation is 6.5% (inactive).
With `CC(NO)C(C)(C)NO` (stereo not given), the inhibition of aggregation was -7.5% (inactive) and the nuclei count amounted to 101%.
In the case of `CCCCOc1ccc(C(=O)Nc2ccc(N3CCN(C(=O)C(C)C)CC3)cc2)cc1`, the inhibition of aggregation was -19.5% (inactive) and the nuclei count came out at 92.4%.
Turning to `O=c1[nH]c2ccccc2nc1NCCN1CCOCC1`, the nuclei count was 98.9% and the inhibition of aggregation was -31.4% (inactive).
The corresponding values for `CCOC(=O)c1ccccc1NC(=O)COC(=O)C1=COCCO1` are 61.5% and 14% (inactive).
Turning to `COCCCNC(=O)C(Cc1ccccc1)NS(=O)(=O)c1ccc2c(c1)c(=O)n(C)c(=O)n2C` (stereo not given), the nuclei count turned out to be 94.5% and the inhibition of aggregation is 42.3% (active).
Turning to `Cc1nc2cc(CO)ccc2n1C`, the inhibition of aggregation was 1% (inactive) and the nuclei count was determined as 92.7%.
As for `NCC(O)COc1ccc2c(c1)OCO2` (stereo not given), the inhibition of aggregation was -7.4% (inactive) and the nuclei count turned out to be 99.3%.
Taken in the same sequence, the figures for `Nc1nc2sc3c(c2c(=O)s1)CCCC3` were -15.1% (inactive) and 55.3%.
The corresponding values for `COc1cccc(OC)c1C(=O)N1CCN(S(=O)(=O)c2ccccc2)CC1` are -1.7% (inactive) and 105%.
With `COc1ccc(C(NC(=O)c2ccco2)c2ccc(OC)c(OC)c2)cc1` (stereo not given), the nuclei count was 104% and the inhibition of aggregation was -4.2% (inactive).
Taken in the same sequence, the figures for `O=C(O)C1CC(=O)N(c2ccc(OCc3ccccc3Cl)cc2)C1` (stereo not given) were 97.1% and 12.7% (inactive).
The corresponding values for `O=C(CCSc1nnc(-c2ccncc2)o1)Nc1ccccc1` are 107% and 1% (inactive).
On to `CCNS(=O)(=O)c1c(C)cc(N2CCCC2=O)cc1C`, for which the inhibition of aggregation was 4.4% (inactive) and the nuclei count was determined as 88.1%.
`CN(C)C(CNc1nnnn1-c1ccccc1)c1ccco1` (stereo not given): the nuclei count was 96% and the inhibition of aggregation was -11.4% (inactive).
The corresponding values for `Cn1c(-c2ccccc2)c(CCO)c2ccccc21` are 88.3% and -2.6% (inactive).
The corresponding values for `CCOC(=O)C1C(=O)NC(SCC(=O)Nc2nccs2)=C(C#N)C1c1ccccc1OCC` (stereo not given) are 120% and -20.6% (inactive).
Taken in the same sequence, the figures for `c1ccc2nc(-c3nc4ccccc4[nH]3)ccc2c1` were 85.8% and -19.5% (inactive).
With `COc1cc(-c2nc(S(=O)(=O)c3ccccc3)c(N3CCOCC3)o2)cc(OC)c1OC`, the inhibition of aggregation is -5.3% (inactive) and the nuclei count was 108%.
Taken in the same sequence, the figures for `O=C(N1CCN(Cc2ccccc2)CC1)C12CC3CC(CC(C3)C1)C2` were 2% (inactive) and 88.3%.
Taken in the same sequence, the figures for `CC(=O)c1c(NCCc2ccccc2)cc(C)oc1=O` were 8.3% (inactive) and 104%.
The corresponding values for `O=C(NCCCN1CCN(CCCNC(=O)c2ccc(F)cc2)CC1)c1ccc(F)cc1` are -1.8% (inactive) and 109%.
With `C=CCn1c(SCc2cc(=O)n3ccsc3n2)nnc1C1CCCCC1`, the nuclei count came out at 104% and the inhibition of aggregation is -27.5% (inactive).
As for `Oc1c(Cl)cc(Cl)c2c1NCCC2`, the nuclei count was determined as 100% and the inhibition of aggregation was -13.1% (inactive).
Taken in the same sequence, the figures for `CN(C)S(=O)(=O)c1ccc2c(c1)C(CC(=O)O)OC2=O` (stereo not given) were 109% and 13.2% (inactive).
Regarding `COc1cc(OC)cc(-n2nnnc2SCC(=O)N2CCCC2)c1`, the inhibition of aggregation was 18.3% (inactive) and the nuclei count is 94.2%.
The corresponding values for `CCC(=O)N1CCc2cc(Br)cc(S(=O)(=O)C3(C(=O)OC)CC3)c21` are -5.1% (inactive) and 98.8%.
On to `COC(=O)C(C)Sc1nc2c(c(=O)n(C)c(=O)n2C)n1Cc1cccc(C)c1` (stereo not given), for which the nuclei count came to 99.3% and the inhibition of aggregation is -2.4% (inactive).
The corresponding values for `Cn1c(SCc2ccc3c(c2)OCO3)nnc1-c1ccccc1` are 93.9% and 15.3% (inactive).
Taken in the same sequence, the figures for `Cc1nn(-c2ccc(F)cc2)c(C)c1NS(=O)(=O)c1ccc(Cl)cc1` were 89.1% and 17.1% (inactive).
The corresponding values for `CC1(C)OC(=O)C(=CNc2ccccc2)C(=O)O1` are 108% and -4.1% (inactive).
As to `CCCCCn1c(CN(C)Cc2ccccc2)nc2c1c(=O)n(C)c(=O)n2C`, the nuclei count was found to be 86.5% and the inhibition of aggregation was -2% (inactive).

The nature of the next test: inhibitors of E-selectin induction by TNFa, primary screen, imaging, HUVEC, immunofluorescence, MLSMR starter and 10KST1 sets (AID 487).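 On inhibition: signal is fraction of cell area covered by stained E-selectin grains.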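 On nuclei count: 100% = median nuclei count of all wells on the same plate.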 To be noted: HUVEC TNFalpha-induced E-selectin immunofluorescence imaging, at 2 µM; inhibition: stronger effect = higher value; nuclei count: measured here: cell number, toxicity.
A word on the inhibition: it is the drop in the measured response relative to a control, in per cent. As for `CCCn1c2c(c(O)c(C(=O)Nc3ccc(C)cn3)c1=O)CCCC2`, the inhibition is -7.5% (inactive) and the nuclei count was found to be 91.3%.
For `CCCC1(C(=O)OCC)NC(c2ccc(N(C)C)cc2)C2C(=O)N(c3ccccc3)C(=O)C21` (stereo not given), the inhibition is -15.1% (inactive) and the nuclei count stood at 95%.
The corresponding values for `COc1cc(C2C(C(=O)c3ccc(C)o3)=C(O)C(=O)N2c2cc(C)on2)cc(Br)c1O` (stereo not given) are -127% (inactive) and 118%.
Taken in the same sequence, the figures for `CCCCc1cc(=O)oc2c(CN3CCCC3)c(O)c(Cl)cc12` were 26.1% (inactive) and 89.4%.
The corresponding values for `Cc1ccccc1-c1nc(CN2CCC(C(=O)NCc3cccnc3)CC2)c(C)o1` are -149% (inactive) and 119%.
Consider `O=C(Nc1ccc(Cc2ccncc2)cc1)C1CC1`, for which the nuclei count is 118% and the inhibition is -33.5% (inactive).
With `Nc1cc(C(=O)O)ccc1Nc1ccc(F)c(F)c1`, the nuclei count came out at 96.9% and the inhibition was 6.9% (inactive).
In the case of `CSc1nc2c(ccc3ccccc32)o1`, the inhibition was -70.5% (inactive) and the nuclei count worked out at 102%.
Taken in the same sequence, the figures for `CCCCSc1nc2c(cnn2-c2ccc(Cl)cc2)c(=O)[nH]1` were -23.4% (inactive) and 111%.
With `CC(NO)C(C)(C)NO` (stereo not given), the inhibition was -18.8% (inactive) and the nuclei count was found to be 126%.
The corresponding values for `CCCCOc1ccc(C(=O)Nc2ccc(N3CCN(C(=O)C(C)C)CC3)cc2)cc1` are -59.7% (inactive) and 115%.
The corresponding values for `O=c1[nH]c2ccccc2nc1NCCN1CCOCC1` are -80.4% (inactive) and 134%.
Taken in the same sequence, the figures for `CCOC(=O)c1ccccc1NC(=O)COC(=O)C1=COCCO1` were -92% (inactive) and 95.5%.
Take `COCCCNC(=O)C(Cc1ccccc1)NS(=O)(=O)c1ccc2c(c1)c(=O)n(C)c(=O)n2C` (stereo not given): the nuclei count stood at 117% and the inhibition is -10.2% (inactive).
Taken in the same sequence, the figures for `Cc1nc2cc(CO)ccc2n1C` were 108% and -12.6% (inactive).
With `NCC(O)COc1ccc2c(c1)OCO2` (stereo not given), the inhibition is -61.9% (inactive) and the nuclei count is 103%.
`Nc1nc2sc3c(c2c(=O)s1)CCCC3`: the nuclei count is 90.7% and the inhibition is 18.8% (inactive).
With `COc1cccc(OC)c1C(=O)N1CCN(S(=O)(=O)c2ccccc2)CC1`, the nuclei count stood at 102% and the inhibition was -13.1% (inactive).
With `COc1ccc(C(NC(=O)c2ccco2)c2ccc(OC)c(OC)c2)cc1` (stereo not given), the nuclei count stood at 114% and the inhibition was -24.8% (inactive).
As for `O=C(O)C1CC(=O)N(c2ccc(OCc3ccccc3Cl)cc2)C1` (stereo not given), the nuclei count was 94.8% and the inhibition was -95.2% (inactive).
Taken in the same sequence, the figures for `O=C(CCSc1nnc(-c2ccncc2)o1)Nc1ccccc1` were 114% and -26.7% (inactive).
The corresponding values for `CCNS(=O)(=O)c1c(C)cc(N2CCCC2=O)cc1C` are 89% and 27.7% (inactive).
As to `CN(C)C(CNc1nnnn1-c1ccccc1)c1ccco1` (stereo not given), the nuclei count amounted to 116% and the inhibition was -23.9% (inactive).
For `Cn1c(-c2ccccc2)c(CCO)c2ccccc21`, the inhibition was -60.6% (inactive) and the nuclei count was 152%.
As for `CCOC(=O)C1C(=O)NC(SCC(=O)Nc2nccs2)=C(C#N)C1c1ccccc1OCC` (stereo not given), the nuclei count was 104% and the inhibition was 20.7% (inactive).
`c1ccc2nc(-c3nc4ccccc4[nH]3)ccc2c1`: the nuclei count turned out to be 101% and the inhibition was -6.9% (inactive).
The corresponding values for `COc1cc(-c2nc(S(=O)(=O)c3ccccc3)c(N3CCOCC3)o2)cc(OC)c1OC` are 126% and -286% (inactive).
In the case of `O=C(N1CCN(Cc2ccccc2)CC1)C12CC3CC(CC(C3)C1)C2`, the nuclei count was determined as 92.7% and the inhibition is -15.4% (inactive).
For `CC(=O)c1c(NCCc2ccccc2)cc(C)oc1=O`, the nuclei count turned out to be 106% and the inhibition was -32.4% (inactive).
For the compound `O=C(NCCCN1CCN(CCCNC(=O)c2ccc(F)cc2)CC1)c1ccc(F)cc1`, the nuclei count was found to be 102% and the inhibition is 4.2% (inactive).
The corresponding values for `C=CCn1c(SCc2cc(=O)n3ccsc3n2)nnc1C1CCCCC1` are 116% and 3.6% (inactive).
The corresponding values for `Oc1c(Cl)cc(Cl)c2c1NCCC2` are 91.9% and -47.5% (inactive).
Take `CN(C)S(=O)(=O)c1ccc2c(c1)C(CC(=O)O)OC2=O` (stereo not given): the inhibition is 27.5% (inactive) and the nuclei count was 105%.
The corresponding values for `COc1cc(OC)cc(-n2nnnc2SCC(=O)N2CCCC2)c1` are 12% (inactive) and 103%.
The corresponding values for `CCC(=O)N1CCc2cc(Br)cc(S(=O)(=O)C3(C(=O)OC)CC3)c21` are 3.4% (inactive) and 97.1%.
Taken in the same sequence, the figures for `COC(=O)C(C)Sc1nc2c(c(=O)n(C)c(=O)n2C)n1Cc1cccc(C)c1` (stereo not given) were -27.3% (inactive) and 117%.
Turning to `Cn1c(SCc2ccc3c(c2)OCO3)nnc1-c1ccccc1`, the nuclei count stood at 126% and the inhibition was -72.5% (inactive).
Taken in the same sequence, the figures for `Cc1nn(-c2ccc(F)cc2)c(C)c1NS(=O)(=O)c1ccc(Cl)cc1` were 98.7% and -56% (inactive).
For the compound `CC1(C)OC(=O)C(=CNc2ccccc2)C(=O)O1`, the inhibition was 54.3% (inactive) and the nuclei count stood at 102%.
Regarding `CCCCCn1c(CN(C)Cc2ccccc2)nc2c1c(=O)n(C)c(=O)n2C`, the nuclei count is 110% and the inhibition was -110% (inactive).
